Screening data from PubChem.
BAP1 block = blocks human BAP1 ubiquitin-AMC hydrolysis; AID 436; Q92560; recombinant BAP1, Ub-AMC hydrolysis fluorescence kinetic; stronger effect = lower value; calls only at 20 µM; 72,000 tested, 0.48% active;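 active = activity remaining at or below 50% of control, provided the compound also passes the data quality filters; inactive = the rest, including low values that fail the filters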
Target sequence (Q92560 whole entry, looked up): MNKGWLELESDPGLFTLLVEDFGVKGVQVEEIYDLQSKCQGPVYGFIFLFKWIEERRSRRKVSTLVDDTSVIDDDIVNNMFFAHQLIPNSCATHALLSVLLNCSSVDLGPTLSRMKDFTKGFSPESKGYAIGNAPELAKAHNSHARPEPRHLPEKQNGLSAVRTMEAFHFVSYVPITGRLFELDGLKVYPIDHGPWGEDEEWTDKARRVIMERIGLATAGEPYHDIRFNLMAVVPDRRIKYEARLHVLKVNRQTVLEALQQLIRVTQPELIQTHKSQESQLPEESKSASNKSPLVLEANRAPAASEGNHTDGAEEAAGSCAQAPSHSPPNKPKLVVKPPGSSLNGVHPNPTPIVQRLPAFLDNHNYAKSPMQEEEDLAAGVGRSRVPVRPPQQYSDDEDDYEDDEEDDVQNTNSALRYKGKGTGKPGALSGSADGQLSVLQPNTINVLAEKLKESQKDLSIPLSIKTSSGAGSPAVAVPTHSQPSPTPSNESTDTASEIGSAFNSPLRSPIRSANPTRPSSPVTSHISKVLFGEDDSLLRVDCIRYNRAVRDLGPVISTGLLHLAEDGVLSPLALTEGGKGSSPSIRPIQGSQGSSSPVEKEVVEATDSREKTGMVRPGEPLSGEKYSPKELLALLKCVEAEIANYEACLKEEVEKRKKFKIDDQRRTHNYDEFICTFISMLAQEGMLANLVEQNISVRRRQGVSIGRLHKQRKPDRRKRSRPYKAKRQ
D1 mod = allosteric modulators of human D1 dopamine receptor | P21728 | HEK293 D1, CRE-luciferase, dopamine EC30 potentiation; actives deviate in either direction | B-score at 10 µM | 58,000 tested, 5.9% active | AID 641;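 active = luminescence count or its row- and column-corrected plate score outside the 99.7% band of the plate's sample wells, on either side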
DAT uptake mod = human DAT dopamine uptake with cocaine, either direction. LLC-PK1 hDAT cells, [14C]-dopamine uptake with cocaine IC80; actives deviate in either direction. B-score at 10 µM. 110,000 tested, 1.3% active. Q01959;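 active = Z score or B-score, a plate-position-corrected score, falls beyond the plate's 99.7% confidence bounds, in either direction; inactive = both scores lie inside the 99.7% bounds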
Hits are given with their value; – = inactive; · = no result shown. The sample as a whole holds a higher share of hits than the screen did.

SMILES	BAP1 block	D1 mod	DAT uptake mod
Cc1cc(OC(C)C(=O)N2CCN(Cc3ccc4c(c3)OCO4)CC2)ccc1Cl (stereo not drawn)	–	·	·
CCOC(=O)N1CCC(NC(=O)c2cn(-c3ccc(OC)cc3)c(=O)c3ccccc23)CC1	–	–	2.23
Cc1ccc(-c2nc3cc(NC(=O)c4ccc([N+](=O)[O-])cc4)ccc3o2)cc1	–	·	·
Cc1cccc(C)c1OCC(=O)Nc1cccc(-c2nnc(-c3ccccc3)o2)c1	·	·	–
COc1ccc(S(=O)(=O)Nc2cccc(C(=O)O)c2)cc1C(=O)O	–	·	·
OC(COc1ccccc1Cl)CN1CCN(CC(O)COc2ccccc2Cl)CC1 (stereo not drawn)	–	-6.27	–
CCCCn1c(NC(=O)c2ccccc2)c(C#N)c2nc3ccccc3nc21	·	–	·
O=C1NC(c2cccs2)Nc2sc3c(c21)CCCC3 (stereo not drawn)	–	–	2.8
CCOC(=O)N1CCC(NC(=O)CSCc2cnn(-c3ccccc3)c2-n2cccc2)CC1	–	–	3.19
O=C(Nc1cccc2c1C(=O)c1ccccc1C2=O)c1cccc(F)c1	–	·	·
O=C1CC(c2ccc(-c3ccccc3)cc2)c2cc(Br)c3ccccc3c2N1 (stereo not drawn)	–	·	·
CCOc1ccccc1NC(=O)Cn1nnc(C(=O)NCc2ccco2)c1N	–	–	–
Cc1cc(=O)oc2[nH]c(=S)[nH]c(=O)c12	–	·	·
O=C(NC1=NCCS1)C1Cc2ccccc2CN1C(=O)c1ccccc1 (stereo not drawn)	–	–	–
O=C(CSc1nc(-c2ccccc2)cc(C(F)(F)F)n1)NCc1ccco1	·	·	–
COc1cccc(-c2cc(C(=O)N3CCCCCC3)no2)c1	–	-4.85	–
COc1ccc2[nH]c3nc(SC(C)C)nnc3c2c1	–	-4.03	·
CC(=O)N1CCc2cc(C(=O)CN3CCN(c4cccc(Cl)c4)CC3)ccc21	–	-3.45	–
CC(C)(C)c1cc(C(C)(C)C)c2nc(-c3ccccc3O)oc2c1O	–	·	·
CN1CCN(c2nc(-c3ccncc3)nc3ccccc23)CC1	–	-3.8	–
O=C1CC(c2ccc(Cl)cc2)CC2=C1C(c1cccc([N+](=O)[O-])c1)Nc1ccccc1N2 (stereo not drawn)	–	·	·
CC1(C)Nc2ccccc2N(CCC(=O)N2CCOCC2)C1=O	–	–	1.62
Cc1ccc(C(=O)Nc2sc3c(c2C(=O)O)CCCCC3)o1	–	-3	–
CCOc1ccc(N2C(=O)CC(Nc3ccc(N4CCCCC4)cc3)C2=O)cc1 (stereo not drawn)	–	·	·
COc1ccc(CN2C(=O)c3cccnc3C2O)cc1 (stereo not drawn)	·	·	–
SMILES	BAP1 block	D1 mod	DAT uptake mod
CCN(C(=O)CN1C(=O)c2ccccc2C1=O)c1ccccc1C	–	·	·
Cc1ccc2cc(C(c3nnnn3C3CCCC3)N(Cc3ccccc3)Cc3ccco3)c(=O)[nH]c2c1 (stereo not drawn)	–	–	–
Cc1nn2c3ccccc3nc2n1CCN1CCCCC1	–	·	·
COC(=O)c1ccc(Cn2nc(C)c(Br)c2C)cc1	–	-2.74	–
CCCSc1nnc2n(-c3ccccc3OC)c(=O)c3c4c(sc3n12)CCC4	–	·	–
Cc1nn(Cc2ccccc2)c(Cl)c1C(=O)OCc1nnc(-c2ccc(Cl)cc2)o1	·	–	2.6
Cc1oc(C(C)(C)C)cc1C(=O)NCCNc1c(Cl)cccc1[N+](=O)[O-]	–	·	·
O=C(O)c1ccc(O)c(O)c1	·	·	–
COc1ccc(C(c2nnnn2C2CCCC2)N2CCC(C)CC2)cc1 (stereo not drawn)	–	–	-3
CCc1c(C#N)c(N)nc2sc(C(=O)c3ccc(Br)cc3)c(N)c12	–	·	·
COc1cccc(-c2cc(C(=O)N3CCCCC3C)no2)c1 (stereo not drawn)	–	–	·
CCCCOC(=O)C1=C(C)NC2=C(C(=O)CCC2)C1c1ccc(O)c(OCC)c1 (stereo not drawn)	–	·	·
CC1=NN(c2ccccc2)C(=O)C1C(c1ccc2c(c1)OCO2)C1C(=O)N(c2ccccc2)N=C1C (stereo not drawn)	–	·	·
O=C(c1cc(-c2ccc(Cl)c(Cl)c2)on1)N1CCCC1	–	–	–
CCOC(=O)c1cccc(NC(=O)C2CCCN(S(=O)(=O)c3c(C)nn(C)c3C)C2)c1 (stereo not drawn)	–	–	3.05
CC(C)(C)NCC(O)c1ccc(O)c(CO)c1 (stereo not drawn)	–	·	–
Cn1nc(-c2ccc(C(=O)Nc3cccc(Cl)c3)cc2)c2ccccc2c1=O	·	·	-0.998
COc1cccc(C2CC(c3cccs3)=NN2C(=O)CSc2nc3c(cnn3-c3ccc(F)cc3)c(=O)[nH]2)c1OC (stereo not drawn)	·	·	3
CCOc1ccc(/C=N/n2c(SC)nnc(C(C)(C)C)c2=O)cc1	·	·	–
Cc1c(-c2ccccc2)n(C)c2ccccc12	–	·	·
O=C(Nc1cccc2c1C(=O)c1ccccc1C2=O)c1ccc(S(=O)(=O)N2CCc3ccccc3C2)cc1	–	·	·
Cc1nnc(NC(=O)CSc2nnc3scc(-c4ccc(C)c(C)c4)n23)s1	–	–	–
CCOC(=O)c1c(NC(=O)c2cccc(Oc3ccccc3)c2)sc2c1CCC2	–	·	·
O=C(c1cc(-c2cccc(O)c2)on1)N1CCCCC1	–	-4.79	–
O=C(NC1CC1)c1cc2c(s1)-c1ccccc1OC2	–	-5.8	–
SMILES	BAP1 block	D1 mod	DAT uptake mod
Cc1cccc2sc(NC(=O)c3ccccc3Oc3ccccc3)nc12	–	·	·
COc1ccc(Cl)cc1N1Cc2ccccc2C1	·	·	–
OC(CN1CCN(c2ccc(Cl)cc2)CC1)Cn1c2ccccc2c2ccccc21 (stereo not drawn)	–	·	·
COc1ccccc1C(c1nnnn1Cc1ccccc1)N1CCN(C2CCCC2)CC1 (stereo not drawn)	·	·	–
NS(=O)(=O)c1ccc(CNC(=O)C23CC4CC(CC(C4)C2)C3)cc1	·	·	–
Cc1c(N=Cc2ccco2)c(=O)n(-c2ccccc2)n1C	–	–	–
C/C(=N\NC(=O)C1CCCN(S(=O)(=O)c2ccccc2)C1)c1cccnc1 (stereo not drawn)	·	·	2.39
O=c1[nH]c2ccccc2nc1-c1cc(Br)ccc1NCc1ccccc1	–	·	·
COc1nc(-c2ccc(Cl)cc2)ccc1-c1noc(-c2ccco2)n1	·	–	–
Cc1cccc(NC(=O)CCNS(=O)(=O)c2cccc3nsnc23)c1	·	–	1.8
C=CCc1ccccc1OCC(O)CN1CCN(c2ccccc2OC)CC1 (stereo not drawn)	·	-6.07	–
COC(=O)CNC(=O)c1c(-c2ccccc2Cl)noc1C	–	–	–
CCN(Cc1c(O)ccc2c3c(c(=O)oc12)CCC3)C1CCCCC1	–	·	·
COc1cccc(C(c2nnnn2Cc2ccccc2)N2CCN(C3CCCC3)CC2)c1OC (stereo not drawn)	–	-3.5	–
O=S(=O)(NCCc1ccccc1)c1cccc2nsnc12	·	·	–
CCCSc1nc2sc3c(c2c(=O)n1-c1ccccc1)CCC3	–	·	·
CCOC(=O)Cc1csc(SCn2nnc3ccccc3c2=O)n1	·	–	–
O=c1/c(=C\c2cccnc2)sc2nc3ccccc3n12	–	–	–
COc1ccc(-c2[nH]c(-c3ccc(C)cc3)nc2SCC(=O)NCc2ccco2)cc1OC	·	·	–
O=C(Nc1cccn(Cc2ccc(F)cc2)c1=O)NC1CCCCC1	·	·	2.29
CNc1oc(-c2ccco2)nc1C#N	·	–	–
CN(C1=NC(=O)C(CC(=O)Nc2ccc(Br)cc2)S1)c1ccc(O)cc1 (stereo not drawn)	–	-3.8	-4
COc1cc(CO)cc(Br)c1OCc1cccnc1	–	-3.14	–
CCCCCOC(=O)C1=C(C)NC2=C(C(=O)CCC2)C1c1cc2c(cc1Cl)OCO2 (stereo not drawn)	–	·	·
COc1ccc(NC(=O)C2Cc3ccccc3CN2C(=O)c2ccccc2)cn1 (stereo not drawn)	–	–	2.9
